The record followed here is PubChem BioAssay AID720697 (Broad Institute, 2013).

SMILES strings stand for the structures. Potency and affinity values are given separately. Results filed as inconclusive are left out. Activity calls are given as the source filed them.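 Rule for the calls: active = signal loss with fitted half-maximal concentration at or below twice the top valid tested dose in every test run; inconclusive = runs disagree, flat 30 to 70% signal loss, or poor fit; inactive = all runs flat, opposite direction, or potency beyond limit.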

The experiment in a line: HEK293T cytotoxicity, dose response, cytotoxicity control for miR-122 modulator project, cell-based, inhibitor set, cherry-pick, set 2 (AID 720697).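 Note: 0% = median of neutral control wells and -100% = MG132 positive control wells.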 The following applies: HEK293T viability, CellTiter-Glo luminescence, 48 h; series mostly up to 26 µM; activity change, negative = cytotoxicity: at the top concentration.
With `C[C@@H]1CN([C@H](C)CO)S(=O)(=O)c2ccc(C#CC3(O)CCCC3)cc2O[C@@H]1CN(C)C(=O)c1cccnc1`, the “activity change, negative = cytotoxicity” value was 196% (inactive).
As for `CNC[C@@H]1Oc2cc(C#CC3CCCCC3)ccc2S(=O)(=O)N([C@@H](C)CO)C[C@@H]1C`, the figure is -99.5% (inactive); as for `CO[C@@H]1CN(C)C(=O)c2ccc(NS(=O)(=O)c3cccc(F)c3)cc2OC[C@@H](C)NC[C@H]1C`, -41.8% (inactive); as for `CN(C)CCCNC(=O)C[C@H]1CC[C@H]2[C@@H](COc3ccc(NC(=O)c4ccccc4F)cc3C(=O)N2C)O1`, 42.9% (inactive).
